Rows were chosen to be rich in hits. Some 3.2% of all compounds tested hit in one or more screens of this group.
MEKK2 mut-MEK5: MEK5 binding signal on mutant MEKK2 PB1, primary screen, biochemical, multiplex bead flow cytometry, Alexa488-MEK5. Alexa488-MEK5 binding to MEKK2 mutant. percent response, % at 10 µM. actives 0.35% (n = 290,000); in the data active = percent response above about 24%, passing the limit was not always enough
MEKK3 PB1 HTS: modulators of MEKK3-MEK5 PB1 binding, primary screen, biochemical, wildtype MEKK3, multiplex bead flow cytometry, Alexa488-MEK5; bead-based flow cytometry, Alexa488-MEK5 binding to MEKK3; actives lie on both sides; 0 = blocked by unlabeled MEK5, 100 = vehicle; binding response (% of control), % at 10 µM; actives 1.4% (n = 290,000); AID 1529, 2009;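 active = binding response more than 3 SD above or below the average of its plate-row segment, actives on both sides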;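 also: Alexa488 bead fluorescence after subtracting the streptavidin-only scavenger bead signal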
Target sequence (Q99759 whole entry, looked up): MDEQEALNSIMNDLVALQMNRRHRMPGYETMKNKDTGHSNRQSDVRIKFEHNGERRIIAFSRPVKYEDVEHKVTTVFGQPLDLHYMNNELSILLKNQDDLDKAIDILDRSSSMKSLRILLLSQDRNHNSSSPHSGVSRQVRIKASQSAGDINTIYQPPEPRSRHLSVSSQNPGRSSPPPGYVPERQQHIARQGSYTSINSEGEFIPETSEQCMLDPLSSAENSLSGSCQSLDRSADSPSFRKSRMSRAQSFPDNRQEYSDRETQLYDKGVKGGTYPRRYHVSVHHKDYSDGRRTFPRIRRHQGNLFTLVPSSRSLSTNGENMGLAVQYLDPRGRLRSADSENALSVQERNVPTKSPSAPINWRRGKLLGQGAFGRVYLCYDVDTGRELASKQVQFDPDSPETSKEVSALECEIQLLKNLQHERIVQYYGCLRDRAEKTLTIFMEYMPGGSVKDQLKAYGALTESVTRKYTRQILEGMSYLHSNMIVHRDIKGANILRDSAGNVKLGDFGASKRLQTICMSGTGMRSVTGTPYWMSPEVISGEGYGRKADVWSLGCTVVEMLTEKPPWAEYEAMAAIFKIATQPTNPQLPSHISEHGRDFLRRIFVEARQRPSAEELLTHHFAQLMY
SKN-1 inh: suppressors of acrylamide-induced Pgst-4::GFP reporter in worms, primary screen, SKN-1 inhibitor project, whole organism, uHTS, GFP/RFP fluorescence ratio, strain VP596; C. elegans VP596 Pgst-4::GFP/RFP ratio, 24 h; actives 0.49% (n = 360,000); inhibition, % at 21.8 µM;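 active = interference check ratio from 0.5 to 1.5 plus GFP to RFP signal ratio inhibition reaching or exceeding a fixed threshold, cut at about 30% in these data, passing the limit was not always enough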
CendR NRP1 mod: modulators of CendR peptide binding to NRP-1, primary screen, biochemical, fluorescence polarization, uHTS; Neuropilin-1 (Homo sapiens), O14786; FAM-RPARPAR peptide binding to NRP-1; inhibition, % at 25 µM; actives 0.85% (n = 360,000);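 active = inhibition or corrected inhibition above about 18%, plus a signal ratio from 0.5 to 1.5, limit read from the data, passing the limit was not always enough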
MEKK2 WT-MEK5: modulators of MEK5 binding to wildtype MEKK2, primary screen, biochemical, multiplex bead flow cytometry, Alexa488-MEK5; Alexa488-MEK5 binding to MEKK2 WT; actives lie on both sides; binding response (% of control), % at 10 µM; actives 1.1% (n = 290,000); AID 1531, 2009; in the data active = binding response below about 67% or above about 130%
MEKK2wt confirm: modulators of MEK5 binding to wildtype MEKK2, confirmation, biochemical, single concentration, multiplex bead flow cytometry; actives 2.4% (n = 5,900); binding response (% of control), % at 10 µM; Alexa488-MEK5 binding to MEKK2 WT; actives lie on both sides; shares compounds with MEKK3 PB1 HTS; in the data active = binding response below about 16% or above about 210%; inactive = in between
MEKK2mut confirm: mutant MEKK2 PB1-MEK5 binding signal retest – biochemical, single concentration, multiplex bead flow cytometry, confirmation. shares compounds with MEKK3 PB1 HTS. Alexa488-MEK5 binding to MEKK2 mutant. percent response, % at 10 µM. actives 2% (n = 5,900). AID 1893, 2009; in the data active = percent response mostly above about 71%, no sharp cut-off; inactive = mostly below about 38%;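 also: higher means compound restores mutant binding toward wildtype level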
MEKK3-MEK5 inh: MEKK3 wild-type PB1 binding to MEK5, inhibitors, confirmation, biochemical, bead multiplex flow cytometry, single concentration, wildtype; shares compounds with MEKK3 PB1 HTS; Alexa488-MEK5 binding to MEKK3; stronger effect = lower value; binding response (% of control), % at 10 µM; actives 1.8% (n = 5,900); AID 1894, 2009;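 active = binding response below 72% of control, or above a set upper limit, though filed actives all read lower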;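 also: 100% = DMSO only wells and 0% = binding blocked by excess unlabeled MEK5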
An asterisk follows results filed as active; x = no result shown; [ ] = remark or other dose.

SMILES	MEKK2 mut-MEK5	MEKK3 PB1 HTS	SKN-1 inh	CendR NRP1 mod	MEKK2 WT-MEK5	MEKK2wt confirm	MEKK2mut confirm	MEKK3-MEK5 inh
CNc1cc(=O)n(C)c(=O)n1-c1ccccc1	x	x	3	0	x	x	x	x
COc1cc(O)c2c(c1)OC(C)(C)CC2=O	7	122*	4	5	116	100	0	103
C[C@@H]1CN([C@@H](C)CO)S(=O)(=O)c2ccc(Br)cc2O[C@H]1CN(C)C(=O)Nc1ccc2c(c1)OCO2	x	x	-6	0	x	x	x	x
CC(C)Oc1ccc(C(=O)N2CCCc3ccccc32)cc1	7	123*	-4	13	117	102	2	105
COc1ccc(NC(=O)c2cn(CCC#N)nc2-c2cccs2)cc1	1	140*	4	6	108	104	4	104
CCCCCOc1ccc(/C=c2\sc3nc(=O)c(-c4ccccc4)nn3c2=O)cc1OC	-2	77	-24	-24	89	x	x	x
CCOC(=O)[C@]12CCC=C1N(Cc1ccco1)C(=O)[C@H](CC(=O)NCCCOC)C2	x	x	1	-12	x	x	x	x
COC(=O)c1[nH]c2cccc(OC)c2c1NC(=O)CCN1CCSCC1	4	105	12	2	102	x	x	x
COc1ccc(-c2noc(CCC(=O)Nc3ccc(C)c(C)c3)n2)cc1	-22	0.0*[inhibitor]	5	-2	-7.0*[inhibitor]	106	1	100
COc1ccc(-c2csc(COC(=O)C(C)(C)C)n2)cc1	-2	95	-7	4	99	x	x	x
COc1cc2[nH]c(=O)n(CCCC(=O)N3CC=C(c4ccccc4)CC3)c(=O)c2cc1OC	10	127*	-9	-8	120	105	4	104
Nc1ccn([C@@H]2O[C@H](C(=O)N3CCCN(Cc4cccs4)CC3)[C@@H](O)[C@H]2O)c(=O)n1	x	x	9	9	x	x	x	x
Cc1ccc(S(=O)(=O)N2CCN(CC(=O)N/N=C\C(Cl)=C\c3ccccc3)CC2)cc1	0	137*	8	6	106	96	-5	99
CN(C)c1ccc(/C=N/NC(=O)c2ccc(NC(=O)c3ccccc3)cc2)cc1	-37	73*[inhibitor]	-6	-3	80	99	0	99
CC(C)OC(=O)C(NC(=O)c1ccccc1)=C1CCCCC1	6	122*	-18	10	113	96	0	102
CC(C)Cc1nnc(NC(=O)CCC(=O)NCCc2ccc(Cl)cc2)s1	-2	98	16	6	98	x	x	x
C/C(=N\NC(=O)c1ccc(-c2ccccc2)cc1)C1C(=O)c2ccccc2C1=O	-16	47*[inhibitor]	-4	4	47*[inhibitor]	97	0	103
c1ccc(COc2ccc(-c3sc(Nc4ccccc4)n[n+]3-c3ccccc3)cc2)cc1	38*	109	x	x	221*	185	55	110
CCN(C(=O)c1cc2c(=O)[nH]c3ccc(C)cc3c2s1)c1cccc(C)c1	28	127	2	3	113	x	x	x
Cc1cc(NCc2ccccc2)c2ccccc2n1	8	111	16	7	149*	116	9	103
O=C(Nc1ccc(Cl)c(C(F)(F)F)c1)NC1CC2CCCC(C1)N2Cc1ccccc1 (stereo not drawn)	7	106	x	x	215*	171	33	106

Bioassay records as filed in PubChem BioAssay.
